Shown are actives, neighbours in structure and some others; about 6.5% of the full set was active somewhere.
Marburg entry inh = blocks Marburg virus binding to or entry into cells; Marburg virus pseudotyped entry inhibition, cell reporter; Potency, µM (doses to about 37.8 µM), usual class: inhibitors; actives 1.8% (n = 300,000); AID 540276; calls by dose curve; tested in HEK293 cells
FMDV inh = antivirals against foot and mouth disease virus; FMDV antiviral cell-based qHTS; Potency, µM (titrated, usually from 57.9 µM), most hits filed as inhibitors; actives 1.2% (n = 410,000); calls by dose curve; tested in HEK293T cells; further: read-out not given here; nearly all actives have a fitted effect of over 45% in size
VACV mCherry inh = inhibitors of vaccinia virus infection (mCherry reporter signal) | Vaccinia virus mCherry reporter infection, fluorescence | Potency, µM (doses to about 36.5 µM), usual class: inhibitors | actives 0.63% (n = 310,000); calls by dose curve; tested in A549 cells; further: nearly all actives have a fitted effect of over 35% in size
Lassa entry inh = inhibitors of Lassa virus binding or cell entry; Lassa virus pseudotype entry inhibition, cell reporter; Potency, µM (doses to about 37.9 µM), usual class: inhibitors; actives 1.2% (n = 300,000); calls by dose curve; tested in HEK293 cells; further: nearly all actives have a fitted effect of over 50% in size
VACV Venus inh = vaccinia inhibition (Venus reporter) | actives 0.46% (n = 330,000) | Potency, µM (top dose mostly 36.5 µM), actives largely listed as inhibitors | Vaccinia virus Venus reporter expression, fluorescence | AID 720580; calls by dose curve; tested in A549 cells; further: nearly all actives have a fitted effect of over 30% in size
HCMV antiviral = blocks human cytomegalovirus replication. HFF cells, HCMV-luciferase reporter, 72 h; hits give low values. activity change, negative = inhibition, % at 57.5 µM. actives 4.5% (n = 410,000); in the data active means activity change below about -60%; inconclusive means no clear call, values can overlap the other calls; inactive means above about -39%
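Compounds were evaluated in HFFs infected with an HCMV luciferase reporter virus (MOI 1 PFU/cell). Luciferase in lysates collected 72 h post infection served as the replication measure.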
A number is an active result; n = inactive; u = inconclusive; x = no result shown; + = active, no number; ! = not active in a repeat; [ ] = remark or other dose.

SMILES | Marburg entry inh | FMDV inh | VACV mCherry inh | Lassa entry inh | VACV Venus inh | HCMV antiviral
O=C(NCCC1=CCCCC1)c1ccc2c(c1)N(Cc1cccc(Cl)c1)C(=O)c1ccccc1S2(=O)=O | x | n | n | u | n | n
COc1ccc(O[C@@H]2[C@H](O)CO[C@@H]2C=CC#Cc2ccccc2)cc1 | n | x | x | x | x | x
Cn1c(/C(C#N)=C/c2ccccc2Br)nc2ccccc21 | x | n | n | u | n | n
COc1ccc(CCn2c3c(c(=O)[nH]c2=O)C(NC(=O)c2ccc(C(C)(C)C)cc2)(C(F)(F)F)C(=O)N3)cc1OC (stereo not given) | u | n | n | n | n | n
COc1ccccc1/C=C/C=C1\Oc2c(ccc(O)c2CN2CCN(CCO)CC2)C1=O | n | n | n | n | n | -93
Cc1cc(C(=O)Nc2ccccc2-c2nc(CNC(=O)c3ccc(F)cc3F)c(C)o2)c(C)o1 | x | n | n | x | n | x
O=C(NN=Cc1cc(=O)[nH]c(=O)[nH]1)c1ccncc1 | n | n | n | n | n | -68
COc1ccc(N2CCN(C(=O)CSc3nc4[nH]ncc4c(=O)n3-c3ccc(Br)cc3)CC2)cc1 | x | n | u | x | n | -63
COc1cc(/C=C/C(=O)c2ccc(C)c([N+](=O)[O-])c2)cc(OC)c1O | u | 14µM | u | n | n | n
Cc1cc(N/N=C/c2ccc(F)cc2)nc(-n2nc(C)cc2C)n1 | u | n | u | u | u | -96.4
Cc1ccc(S(=O)(=O)Nc2ncnc3sc(C)c(C)c23)cc1 | n | n | n | n | n | n
Cc1ccc(OCC(=O)OCc2cc(=O)n3nc(-c4cccs4)sc3n2)cc1C | x | n | n | n | n | n
CC(C)[C@H](NC(=O)c1ccc(Cl)c(Cl)c1)C(=O)N1CCC[C@H]1C(=O)NCCc1ccccc1Cl | x | x | x | x | x | n
O=C(CNC(=O)c1ccc(F)cc1)N/N=C/c1cc(Br)ccc1OC(=O)/C=C/c1ccco1 | x | n | u | x | n | -77.1
CN(C)c1ccc(/C=C2\C=Cc3ccccc32)c(Cl)c1 | x | x | n | x | n | x
COc1ccc(CNC(=O)c2c(N)n(CCCN3CCOCC3)c3nc4ccccc4nc23)cc1 | 16µM | u | x | 23µM | x | n
C[C@]12c3[nH]c4cc(-c5ccco5)ccc4c3CCN1C(=O)[C@@H](CC(=O)NCc1cccc(C(F)(F)F)c1)C[C@@H]2C(=O)N1CCCCC1 | x | u | 11µM | x | u | n
CCn1c(SCC(=O)Nc2ccc(F)cc2)nc2ccccc2c1=O | x | n | x | x | x | -69
O=C1N=C(O)CN1/N=C/C1C=CC(c2ccc([N+](=O)[O-])cc2)O1 (stereo not given) | n | x | x | x | x | x
Cc1cc(N2CCN(C(=O)c3ccco3)CC2)nc(-c2ccccc2)n1 | u | n | n | 11µM | n | n
O=C(Nc1ccc2nc3n(c(=O)c2c1)CCCCC3)c1ccccc1[N+](=O)[O-] | x | n | n[7.34 µM] | x | n[7.34 µM] | n
COC(=O)c1cc(NC(=O)c2cc3c(-c4ccccc4F)nn(C)c3s2)cc(C(=O)OC)c1 | n | n | n | n | n | n
O=C(c1nc2ncccn2n1)N1CCOc2ccc(C(O)C(c3ccccc3)c3ccccc3)cc2C1 (stereo not given) | x | n | n | x | n | x
CCOc1ccccc1NC(=O)c1ccc2c(c1)CCN2S(C)(=O)=O | n | n | n | n | n | n
Cc1ccccc1NC(=O)CSc1n[nH]c(-c2ccccn2)n1 | u | n | 6.31µM | u | n | n
SMILES | Marburg entry inh | FMDV inh | VACV mCherry inh | Lassa entry inh | VACV Venus inh | HCMV antiviral
O=C(CSc1nnc(-c2cc(-c3cccs3)nc3ccccc23)o1)NC1CCCCC1 | n | n | x | n | u | u
Nc1ncnc2c1ncn2C1CCCO1 (stereo not given) | u | n | n | u | n | -73
Cc1cnc(-n2ncc(C(=O)NCC3CCCN(C)C3)c2C)nc1-c1cccs1 (stereo not given) | x | n | n | x | n | x
CCC(=O)N1[C@H](CO)[C@@H]2c3ccccc3N(C(=O)Nc3ccc(Cl)cc3)C[C@@H]21 | x | x | x | x | x | n
CCC(=O)N1CCc2cc(Br)cc(S(=O)(=O)N(CC)Cc3ccccc3)c21 | n | n | n | n | n | n
O=C1C=C(NNC(=O)c2ccccc2Br)CCC1 | u | n | n | u | n | -62
Cc1cccc(-c2nnc3n2N=C(c2ccccc2Br)CS3)c1 | u | u | n | u | n | -83
Cc1cccc(Cn2nnc3c(=O)[nH]c(C4CCN(C(=O)c5ccc(F)cc5)CC4)nc32)c1 | n | n | n | n | n | n
Cc1ccc2sc3ccc(NC(=O)c4ccccc4Cl)cc3c(=O)c2c1 | u | n | x | n | x | -89
COc1ccc(S[C@]2(C(=O)N3CCCC3)CC(=O)N(c3ccc(Cl)cc3)[C@@H]2c2ccc(OC)cc2)cc1 | x | x | x | x | x | n
Cc1ccc(CS(=O)(=O)c2nc3c(c(N(C)C)n2)CCCC3)cc1 | u | n | u | u | u | -93
COC(=O)[C@H](Cc1ccccc1)N1Cc2ccccc2Oc2cc(Br)ccc2S1(=O)=O | x | x | x | x | x | n
CCOc1ccc(-c2nonc2NC(=O)c2oc3cc(Br)ccc3c2C)cc1 | n | n | u | n | u | u
N[C@@H](Cc1ccccc1)c1nnc(SCc2ccccc2F)o1 | n | n | 11µM | n | u | n
Cc1ccc(N(CC(=O)NCCSc2ccccc2)S(=O)(=O)c2ccc(F)cc2)cc1 | x | u | n | n | n | -65
CCOC(=O)c1ccc(NC(=O)C2C3C=CC(C3)C2C(=O)O)cc1 (stereo not given) | u | n | x | n | n | n
CN(CCCS(=O)(=O)[O-])c1ccc(/C=C/c2ccc3ccccc3[n+]2C)cc1 | x | n | x | x | x | n
CCN(CC)c1cc(C)c2cc(NC(=O)/C=C/c3cc(OC)c(OC)c(OC)c3)ccc2n1 | u | n | n[7.34 µM] | u | n[7.34 µM] | -100
CCN(CCO)c1ccc(Nc2cc(-c3ccc(-c4ccccc4)cc3)ncn2)cc1 | x | n | 32µM | x | n | n
CC1(C)C(O)C=C[C@@]2(C)C1CC(=O)O[C@@]1(C)C3=CC(=O)OC(c4ccoc4)[C@]3(C)CCC21 (stereo not given in full) | x | n | n | x | n | x
O=C(Nc1ccccc1C(=O)N1CCCCCC1)c1ccccc1 | n | n | n | n | n | -64.4
COc1ccc(-c2sc(Nc3ccccc3)n[n+]2-c2ccccc2)cc1Br | x | n | n | x | n | u
O=C(c1ccccc1)C1OC1C(=O)c1ccccc1 (stereo not given) | 7.9µM | n | u | u | n | n

Assay outcomes (PubChem BioAssay)
